Measurements from paper PMC11006913.
Substitutions are numbered along the chain they refer to.

Assays:
Test in all cases: PBM; 200 nM protein, PBS
Conditions in all cases: dsDNA, one strand shown
HOXB9 [1] = molecular target: HOXB9 (Homo sapiens, UniProt P17482 171-250, T197M)
HOXC10 [2] = molecular target: HOXC10 (Homo sapiens, UniProt Q9NYD6 254-340)
HOXB9 [3] = molecular target: HOXB9 (Homo sapiens, UniProt P17482 171-250)
HOXC10 [4] = molecular target: HOXC10 (Homo sapiens, UniProt Q9NYD6 254-340, K271E)
HOXB9 [5] = molecular target: HOXB9 (Homo sapiens, UniProt P17482 171-250, R186Q)
PRRX1 [6] = molecular target: PRRX1 (Homo sapiens, UniProt P54821 80-166, F113S)
HOXB6 = HOXB6 (Homo sapiens, UniProt P17509 132-218, K202E)
PRRX1 [7] = molecular target: PRRX1 (Homo sapiens, UniProt P54821 80-166)
PAX4 [8] = molecular target: T1, PAX4 (Homo sapiens, UniProt O43316 9-242, R200K)
T1 sequence: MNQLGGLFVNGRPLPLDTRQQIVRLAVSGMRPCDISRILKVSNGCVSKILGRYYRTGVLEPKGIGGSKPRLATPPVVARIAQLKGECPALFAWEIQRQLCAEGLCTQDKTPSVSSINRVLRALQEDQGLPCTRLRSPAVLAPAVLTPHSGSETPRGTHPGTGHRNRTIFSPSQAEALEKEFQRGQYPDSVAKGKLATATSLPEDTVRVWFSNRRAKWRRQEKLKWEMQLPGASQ

ALX3 [9] = molecular target: ALX3 (Homo sapiens, UniProt O95076 139-225, N203Q)
HOXC9 [10] = molecular target: HOXC9 (Homo sapiens, UniProt P31274 178-260, R193K)
PAX4 [11] = molecular target: T2, PAX4 (Homo sapiens, UniProt O43316 9-242, F177V)
T2 sequence: T1 sequence with F169V, K192R

PAX4 [12] = molecular target: T3, PAX4 (Homo sapiens, UniProt O43316 9-242, F177Y)
T3 sequence: T1 sequence with F169Y, K192R

HOXC9 [13] = molecular target: HOXC9 (Homo sapiens, UniProt P31274 178-260, R222W)
PAX4 [14] = molecular target: T4, PAX4 (Homo sapiens, UniProt O43316 9-242, R227W)
T4 sequence: T1 sequence with K192R, R219W

ALX3 [15] = molecular target: ALX3 (Homo sapiens, UniProt O95076 139-225, N203S)
HOXA7 [16] = molecular target: HOXA7 (Homo sapiens, UniProt P31268 116-202)
HOXD13 [17] = molecular target: HOXD13 (Homo sapiens, UniProt P35453 263-343, T313R)
HOXD13 [18] = molecular target: HOXD13 (Homo sapiens, UniProt P35453 263-343)
HOXD13 [19] = molecular target: HOXD13 (Homo sapiens, UniProt P35453 263-343, T313A)
HOXA7 [20] = molecular target: HOXA7 (Homo sapiens, UniProt P31268 116-202, W177C)
Chain of HOXA7 (Homo sapiens, UniProt P31268 116-202, W177C) (P31268 116-202 W177C): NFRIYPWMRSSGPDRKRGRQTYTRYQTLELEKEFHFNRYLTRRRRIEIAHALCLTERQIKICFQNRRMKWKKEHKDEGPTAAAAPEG

Chain of HOXB9 (Homo sapiens, UniProt P17482 171-250, T197M) (P17482 171-250 T197M): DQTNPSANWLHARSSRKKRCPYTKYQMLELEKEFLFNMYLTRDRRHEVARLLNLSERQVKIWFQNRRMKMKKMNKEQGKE
Chain of HOXB9 (Homo sapiens, UniProt P17482 171-250, R186Q) (P17482 171-250 R186Q): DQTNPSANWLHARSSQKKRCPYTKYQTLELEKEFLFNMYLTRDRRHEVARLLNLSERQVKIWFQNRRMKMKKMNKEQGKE
Chain of HOXB9 (Homo sapiens, UniProt P17482 171-250) (P17482 171-250): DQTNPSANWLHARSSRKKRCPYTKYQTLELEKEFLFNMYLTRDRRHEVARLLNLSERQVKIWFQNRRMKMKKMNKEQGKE
Chain of PRRX1 (Homo sapiens, UniProt P54821 80-166, F113S) (P54821 80-166 F113S): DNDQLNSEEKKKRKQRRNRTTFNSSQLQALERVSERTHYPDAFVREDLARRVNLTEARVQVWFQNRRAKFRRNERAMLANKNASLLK
Chain of HOXB6 (P17509 132-218 K202E): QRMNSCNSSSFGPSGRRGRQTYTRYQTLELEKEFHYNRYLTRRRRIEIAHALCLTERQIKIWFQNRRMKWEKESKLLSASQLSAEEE
Chain of HOXD13 (Homo sapiens, UniProt P35453 263-343, T313R) (P35453 263-343 T313R): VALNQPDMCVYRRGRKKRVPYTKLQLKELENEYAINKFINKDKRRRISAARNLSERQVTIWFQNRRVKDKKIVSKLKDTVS
Chain of ALX3 (Homo sapiens, UniProt O95076 139-225, N203S) (O95076 139-225 N203S): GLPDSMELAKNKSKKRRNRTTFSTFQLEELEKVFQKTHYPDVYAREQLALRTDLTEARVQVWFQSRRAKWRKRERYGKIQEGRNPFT
Chain of ALX3 (Homo sapiens, UniProt O95076 139-225, N203Q) (O95076 139-225 N203Q): as the sequence (O95076 139-225 N203S) above, with S65Q counted along it
Chain of PRRX1 (Homo sapiens, UniProt P54821 80-166) (P54821 80-166): as the sequence (P54821 80-166 F113S) above, with S34F counted along it
Chain of HOXC9 (Homo sapiens, UniProt P31274 178-260, R222W) (P31274 178-260 R222W): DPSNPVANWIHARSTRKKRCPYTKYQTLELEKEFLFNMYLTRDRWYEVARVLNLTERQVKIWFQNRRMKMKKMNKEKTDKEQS
Chain of HOXD13 (Homo sapiens, UniProt P35453 263-343, T313A) (P35453 263-343 T313A): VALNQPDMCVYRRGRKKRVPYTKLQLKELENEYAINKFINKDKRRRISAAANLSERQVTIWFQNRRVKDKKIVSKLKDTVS
Chain of HOXA7 (Homo sapiens, UniProt P31268 116-202) (P31268 116-202): as the sequence (P31268 116-202 W177C) above, with C62W counted along it
Chain of HOXD13 (Homo sapiens, UniProt P35453 263-343) (P35453 263-343): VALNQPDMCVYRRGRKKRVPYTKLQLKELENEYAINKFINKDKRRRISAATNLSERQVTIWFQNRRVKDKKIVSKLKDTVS
Chain of HOXC10 (Homo sapiens, UniProt Q9NYD6 254-340, K271E) (Q9NYD6 254-340 K271E): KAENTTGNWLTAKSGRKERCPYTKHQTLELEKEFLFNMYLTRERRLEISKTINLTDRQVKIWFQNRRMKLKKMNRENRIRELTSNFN
Chain of HOXC9 (Homo sapiens, UniProt P31274 178-260, R193K) (P31274 178-260 R193K): as the sequence (P31274 178-260 R222W) above, with R16K, W45R counted along it
Chain of HOXC10 (Homo sapiens, UniProt Q9NYD6 254-340) (Q9NYD6 254-340): as the sequence (Q9NYD6 254-340 K271E) above, with E18K counted along it

**Q.** How did the binding signal (HOXB9 [1]) turn out when GAGTCTCC was run?
**A.** 8.54 upbm affinity estimate (log intensity, higher = more binding, comparable within an allelic series)

**Q.** What about the binding signal (HOXC10 [2]) of the same sequence?
**A.** 10 upbm affinity estimate (log intensity, higher = more binding, comparable within an allelic series)

**Q.** What about the binding signal (HOXB9 [3]) of the same sequence?
**A.** 8.49 upbm affinity estimate (log intensity, higher = more binding, comparable within an allelic series)

**Q.** And the binding signal (HOXC10 [4])?
**A.** 9.99 upbm affinity estimate (log intensity, higher = more binding, comparable within an allelic series)

**Q.** What about the binding signal (HOXB9 [5]) of the same sequence?
**A.** 8.45 upbm affinity estimate (log intensity, higher = more binding, comparable within an allelic series)

**Q.** Which results are given for AATTATAT?
**A.** binding signal (HOXB9 [1]): 9.99 upbm affinity estimate (log intensity, higher = more binding, comparable within an allelic series); binding signal (PRRX1 [6]): 11.1 upbm affinity estimate (log intensity, higher = more binding, comparable within an allelic series); binding signal (HOXB6): 9.99 upbm affinity estimate (log intensity, higher = more binding, comparable within an allelic series)

**Q.** Which binding signal (HOXB9 [1]) does the source give for GCCGGAGC here?
**A.** 8.56 upbm affinity estimate (log intensity, higher = more binding, comparable within an allelic series)

**Q.** What about the binding signal (PRRX1 [6]) of the same sequence?
**A.** 9.3 upbm affinity estimate (log intensity, higher = more binding, comparable within an allelic series)

**Q.** What about the binding signal (HOXB9 [3]) of the same sequence?
**A.** 8.68 upbm affinity estimate (log intensity, higher = more binding, comparable within an allelic series)

**Q.** What about the binding signal (HOXB9 [5]) of the same sequence?
**A.** 8.69 upbm affinity estimate (log intensity, higher = more binding, comparable within an allelic series)

**Q.** What about the binding signal (PRRX1 [7]) of the same sequence?
**A.** 9.61 upbm affinity estimate (log intensity, higher = more binding, comparable within an allelic series)

**Q.** Which binding signal (HOXB9 [1]) does the source give for ATTAAATA here?
**A.** 10.1 upbm affinity estimate (log intensity, higher = more binding, comparable within an allelic series)

**Q.** What about the binding signal (PAX4 [8]) of the same sequence?
**A.** 11.7 upbm affinity estimate (log intensity, higher = more binding, comparable within an allelic series)

**Q.** And the binding signal (PRRX1 [6])?
**A.** 11.1 upbm affinity estimate (log intensity, higher = more binding, comparable within an allelic series)

**Q.** And the binding signal (HOXB6)?
**A.** 10 upbm affinity estimate (log intensity, higher = more binding, comparable within an allelic series)

**Q.** What about the binding signal (HOXB9 [3]) of the same sequence?
**A.** 11.7 upbm affinity estimate (log intensity, higher = more binding, comparable within an allelic series)

**Q.** And the binding signal (ALX3 [9])?
**A.** 8.66 upbm affinity estimate (log intensity, higher = more binding, comparable within an allelic series)

**Q.** And the binding signal (HOXC9 [10])?
**A.** 12.5 upbm affinity estimate (log intensity, higher = more binding, comparable within an allelic series)

**Q.** What about the binding signal (PAX4 [11]) of the same sequence?
**A.** 10.8 upbm affinity estimate (log intensity, higher = more binding, comparable within an allelic series)

**Q.** What about the binding signal (PAX4 [12]) of the same sequence?
**A.** 11.1 upbm affinity estimate (log intensity, higher = more binding, comparable within an allelic series)

**Q.** What about the binding signal (HOXB9 [5]) of the same sequence?
**A.** 11.5 upbm affinity estimate (log intensity, higher = more binding, comparable within an allelic series)

**Q.** And the binding signal (HOXC9 [13])?
**A.** 11.1 upbm affinity estimate (log intensity, higher = more binding, comparable within an allelic series)

**Q.** And the binding signal (PAX4 [14])?
**A.** 11 upbm affinity estimate (log intensity, higher = more binding, comparable within an allelic series)

**Q.** And the binding signal (ALX3 [15])?
**A.** 8.86 upbm affinity estimate (log intensity, higher = more binding, comparable within an allelic series)

**Q.** Which results are given for CTATAAAC?
**A.** binding signal (HOXB9 [1]): 9.58 upbm affinity estimate (log intensity, higher = more binding, comparable within an allelic series); binding signal (HOXA7 [16]): 9.84 upbm affinity estimate (log intensity, higher = more binding, comparable within an allelic series); binding signal (HOXB9 [3]): 11.5 upbm affinity estimate (log intensity, higher = more binding, comparable within an allelic series); binding signal (HOXD13 [17]): 10.9 upbm affinity estimate (log intensity, higher = more binding, comparable within an allelic series); binding signal (HOXD13 [18]): 12.2 upbm affinity estimate (log intensity, higher = more binding, comparable within an allelic series); binding signal (HOXD13 [19]): 12 upbm affinity estimate (log intensity, higher = more binding, comparable within an allelic series); binding signal (HOXB9 [5]): 11.2 upbm affinity estimate (log intensity, higher = more binding, comparable within an allelic series); binding signal (HOXA7 [20]): 8.92 upbm affinity estimate (log intensity, higher = more binding, comparable within an allelic series)

**Q.** What does the source list for ATAAATGA?
**A.** binding signal (HOXB9 [1]): 9.72 upbm affinity estimate (log intensity, higher = more binding, comparable within an allelic series); binding signal (HOXB9 [3]): 11 upbm affinity estimate (log intensity, higher = more binding, comparable within an allelic series); binding signal (HOXB9 [5]): 10.8 upbm affinity estimate (log intensity, higher = more binding, comparable within an allelic series)
